This is part of a sample that, as a whole, favours compounds with a hit. Of some 79,000 tested, about 15% had one in any assay. The source made the active and inactive calls. No stated cut-off is given here; in the data, active means growth inhibition above about 70%; inactive means the rest.

The assay can be described thus: NCI Yeast Anticancer Drug Screen. Data for the mec2-1 strain (AID 157). The settings on record: S. cerevisiae mec2-1 strain, at 50.0 µM, active compounds read high. As for the experimental part: Growth inhibition of yeast strains with defined genetic alterations is measured as a screen for potential anti-cancer activity. Selected strains with alterations in DNA damage repair or cell cycle control were exposed to compounds and growth inhibition was measured relative to vehicle treated controls. The strain used in this assay is mec2-1
As for `Cc1ccc(Cl)cc1NC(=O)/C=C/c1ccccc1`, the growth inhibition is 8.4% (inactive). For the compound `NC(Cc1ccccc1)C(=O)Nc1ccccc1` (stereo not given), the growth inhibition was -16% (inactive). For `CCOC(=O)C(Cc1cn(S(=O)(=O)c2ccc(C)cc2)cn1)P(=O)(OCC)OCC` (stereo not given), the growth inhibition was -4.45% (inactive). Consider `O=C(CC(=O)N1N=C(n2ccc3ccccc32)CC1c1ccccc1)Nc1cccc(Cl)c1` (stereo not given), for which the growth inhibition was -15.3% (inactive).

Turning to `S=c1[nH]c2ccccc2n2cccc12`, the growth inhibition was -7.15% (inactive). Regarding `Cc1c(CCNC(=O)C(F)(F)F)ccc2c1[nH]c1ccccc12`, the growth inhibition is 3.05% (inactive).

Take `CN(C)c1ccc(C=C2C(=O)CC(C)(C)CC2=O)cc1`: the growth inhibition is 10.2% (inactive).

For the compound `O=CNc1ccccc1Cc1ccccc1`, the growth inhibition is -24% (inactive). In the case of `O=[N+]([O-])C(/C=C(\Cl)[N+](=O)[O-])=C1Nc2ccccc2N1`, the growth inhibition is 45.1% (inactive). For `BrCCCOc1ccccc1`, the growth inhibition is -32.8% (inactive). In the case of `CN(C)C(=O)Nc1cccc(OS(=O)(=O)N(C)C)c1`, the growth inhibition is 26.1% (inactive). The value for `CCCCCCCCCCCCCCCCCCNc1ccccc1` was 9.15% (inactive); that for `Cc1cc(C)c(N)c(C)n1` was -9.6% (inactive); that for `Cc1c2cccc(Br)c2c[n+]2ccccc12` was 18.4% (inactive). In the case of `CC(C)C(N=Cc1ccccc1O)C(=O)O` (stereo not given), the growth inhibition is -21.9% (inactive). For the compound `O=Cc1ccc2ccocc1-2`, the growth inhibition is 14.8% (inactive).

`Nc1cc2c(cc1I)-c1ccccc1C2O` (stereo not given): the growth inhibition is 4.55% (inactive).

Consider `COc1ccc(CC2OC(C)CC(C)(C)O2)cc1` (stereo not given), for which the growth inhibition is -12.2% (inactive).

For `N#CCCN(C1=NN(C(=O)CC(=O)Nc2ccccc2)C(c2ccccc2)C1)c1ccccc1Cl` (stereo not given), the growth inhibition is -3.9% (inactive). Turning to `CCCCCCCCCCCCCCCCCCCCC1CC(=O)OC1=O` (stereo not given), the growth inhibition was 11.8% (inactive).

Take `C=CCCCCCCCCCO`: the growth inhibition is -11% (inactive). With `CC(=O)NC(C=O)C(O)C(O)C(O)C(=O)O` (stereo not given), the growth inhibition was -11.4% (inactive).

For the compound `C/C(=N\NC(=O)c1cccnc1)c1cccc(/C(C)=N/NC(=O)c2cccnc2)n1.CC(=O)[O-].CC(=O)[O-].[Zn+2]`, the growth inhibition was 5.15% (inactive). `CC/C(C)=N\NC(N)=O`: the growth inhibition was 6.7% (inactive).

Regarding `COc1cc(/C=C(\C#N)C(=O)c2ccccc2)ccc1O`, the growth inhibition is -18.1% (inactive). Regarding `FC(F)(c1nnnn1Cc1ccccc1)C(F)(F)C(F)(F)C(F)(F)C(F)(F)C(F)(F)C(F)(F)C(F)(F)c1nnnn1Cc1ccccc1`, the growth inhibition is 13.7% (inactive). For the compound `CCOC(=O)C(=[N+]=[N-])C(O)C1OC(c2ccccc2)OCC1O` (stereo not given), the growth inhibition was 18.1% (inactive).

Consider `CN(C)Cn1c2ccccc2c2ccccc21`, for which the growth inhibition is -1.1% (inactive). Regarding `CC(=O)c1c(O)ccc2c(C)cc(=O)oc12`, the growth inhibition was 18.8% (inactive). Regarding `CC(=O)Nc1ccccc1C`, the growth inhibition is -7.1% (inactive). For the compound `O=C(Nc1ncccn1)c1ccc(Cl)cc1Cl`, the growth inhibition is 4.8% (inactive). Take `CCN(CC)CCCC(C)Nc1c2ccc(Cl)cc2nc2c(Cl)cc(Cl)cc12` (stereo not given): the growth inhibition was 4.75% (inactive). The figure for `CCCCNS(=O)(=O)c1ccccc1` is -18.1% (inactive). Consider `OCCCCC(c1ccc(O)cc1)c1ccc(O)cc1`, for which the growth inhibition is -52.3% (inactive). For the compound `CC(=O)c1ccc(O)c(C=O)c1O`, the growth inhibition is 9.3% (inactive).

`CC1CCN(C(c2ccccc2)c2ccc3ccccc3c2O)CC1` (stereo not given): the growth inhibition was 42.2% (inactive). In the case of `O=C(CCl)Oc1cccc([N+](=O)[O-])c1`, the growth inhibition was -11.2% (inactive). As to `CCOC(=O)CCC(=O)c1ccc2cc(OC)ccc2c1`, the growth inhibition is 25.2% (inactive). The figure for `Cc1cc(C(=O)O)cc(C)c1N(C)Cc1cnc2nc(N)nc(N)c2n1` is -11.8% (inactive). For `Nc1c(N=Nc2ccc(S(=O)(=O)Nc3cnccn3)cc2)cc(S(=O)(=O)O)c2ccccc12`, the growth inhibition is -2.45% (inactive).

The values are drawn from PubChem BioAssay (NCI).
